# Whole data set: some 8,300 sequences, median “log2 fold change of degron read counts, EGFP-low vs EGFP+ sorted cells (limma voom), compound-induced degradation” near -1.1, cut for the highest 2% near 3.2. The entries come from a sample that favours the highest values as a whole.
# T1: CRBN, Q96SW2
# T1 chain: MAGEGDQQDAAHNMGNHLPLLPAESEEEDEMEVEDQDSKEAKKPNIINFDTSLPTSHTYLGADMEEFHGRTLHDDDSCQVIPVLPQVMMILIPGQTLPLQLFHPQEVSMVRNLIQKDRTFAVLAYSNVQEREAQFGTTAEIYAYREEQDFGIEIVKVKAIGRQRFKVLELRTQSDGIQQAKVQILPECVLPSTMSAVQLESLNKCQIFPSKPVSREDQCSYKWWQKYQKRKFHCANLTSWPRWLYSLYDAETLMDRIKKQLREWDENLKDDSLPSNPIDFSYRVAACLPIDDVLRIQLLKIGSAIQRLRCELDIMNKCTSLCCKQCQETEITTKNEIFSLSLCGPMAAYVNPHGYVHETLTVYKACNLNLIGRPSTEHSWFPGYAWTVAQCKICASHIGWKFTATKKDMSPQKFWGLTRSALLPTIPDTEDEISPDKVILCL
# Target: T1, CRBN, Q96SW2
# Experiment: log2 fold change of degron read counts, EGFP-low vs EGFP+ sorted cells (limma voom), compound-induced degradation; higher = more compound-induced degradation of the degron-EGFP fusion; degrons are variants of IKZF1/3 zinc finger 2; compound dose not given here
# Details: Jurkat, 18 h
# [1] = compound: compound 19 (5-tert-butyl-thalidomide)
# [2] = compound: compound 22 (5-morpholino-thalidomide)
# [3] = compound: compound 33 (diphenyl IMiD analogue)
# 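Further: pooled lentiviral library of zinc finger degron-EGFP fusions in mCherry-positive Jurkat cells, FACS-sorted after compound exposure, with degron abundance counted by next-generation sequencing.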
Sequence,log2 fold change of degron read counts [1],log2 fold change of degron read counts [2],log2 fold change of degron read counts [3],log2 fold change of degron read counts (compound: thalidomide)
"FYCEICGRMFTQKGNLLRHIKL [46F_47Y_49E_50I_52G_53R_54M_55F_67L_, Q9UKT9]",1.51,1.03,1.08,-0.729
"FWCPQCGATFTQKGNLLRHIKL [46F_47W_49P_50Q_52G_53A_54T_55F_67L_, Q9UKT9]",-0.373,1.49,0.797,-1.24
"FMCDQCGAAFTQKGNLLRHIKL [46F_47M_49D_50Q_52G_53A_54A_55F_67L_, Q9UKT9]",-1.96,-2.12,0.439,-2.32
"LYCNQCGFLCTQKGNLLRHIKL [46L_47Y_49N_50Q_52G_53F_54L_55C_67L_, Q9UKT9]",-1.29,-1.42,-1.67,-1.29
"FECEICGRSFTQKGNLLRHIKL [46F_47E_49E_50I_52G_53R_54S_55F_67L_, Q9UKT9]",-2.51,-3.16,-1.24,-1.32
"FNCEQCGAWFTQKGNLLRHIKL [46F_47N_49E_50Q_52G_53A_54W_55F_67L_, Q9UKT9]",-2.53,-2.58,-2.99,-2.13
"FLCDICGADFTQKGNLLRHIKL [46F_47L_49D_50I_52G_53A_54D_55F_67L_, Q9UKT9]",-2.36,-3.49,-2.12,-2.22
"FHCPICGRNFTQKGNLLRHIKL [46F_47H_49P_50I_52G_53R_54N_55F_67L_, Q9UKT9]",-0.818,-0.983,-0.208,-0.527
"FECEICGADFTQKGNLLRHIKL [46F_47E_49E_50I_52G_53A_54D_55F_67L_, Q9UKT9]",-1.96,-2.74,0.273,0.225
"LVCPICGFNCTQKGNLLRHIKL [46L_47V_49P_50I_52G_53F_54N_55C_67L_, Q9UKT9]",-0.376,1.56,1.51,2.74
"LWCPICGFPCTQKGNLLRHIKL [46L_47W_49P_50I_52G_53F_54P_55C_67L_, Q9UKT9]",1.54,1.47,1.88,1.22
"FICPICGHPFTQKGNLLRHIKL [46F_47I_49P_50I_52G_53H_54P_55F_67L_, Q9UKT9]",-1.76,-0.823,-0.563,0.027
"FQCPICGAPFTQKGNLLRHIKL [46F_47Q_49P_50I_52G_53A_54P_55F_67L_, Q9UKT9]",3.38,3.6,2.53,3.65
"FACPICGAMFTQKGNLLRHIKL [46F_47A_49P_50I_52G_53A_54M_55F_67L_, Q9UKT9]",2.8,1.12,0.702,0.265
"FQCPICGAFFTQKGNLLRHIKL [46F_47Q_49P_50I_52G_53A_54F_55F_67L_, Q9UKT9]",-1.33,-0.0266,2.3,2.67
"FMCPICGAMFTQKGNLLRHIKL [46F_47M_49P_50I_52G_53A_54M_55F_67L_, Q9UKT9]",-0.414,-0.22,1.72,0.511
"FMCPICGAPFTQKGNLLRHIKL [46F_47M_49P_50I_52G_53A_54P_55F_67L_, Q9UKT9]",3.36,3.49,3.09,2.98
"FQCPICGRPFTQKGNLLRHIKL [46F_47Q_49P_50I_52G_53R_54P_55F_67L_, Q9UKT9]",0.103,1.27,0.384,2.92
"FACPICGAPFTQKGNLLRHIKL [46F_47A_49P_50I_52G_53A_54P_55F_67L_, Q9UKT9]",3.7,3.03,1.56,2.64
"FMCPICGADFTQKGNLLRHIKL [46F_47M_49P_50I_52G_53A_54D_55F_67L_, Q9UKT9]",-1.3,-0.0353,2.99,1.23
"FICPICGAPFTQKGNLLRHIKL [46F_47I_49P_50I_52G_53A_54P_55F_67L_, Q9UKT9]",1.94,3.65,2.52,3.16
"FACPICGADFTQKGNLLRHIKL [46F_47A_49P_50I_52G_53A_54D_55F_67L_, Q9UKT9]",2.75,0.745,0.673,0.2
"FICPICGADFTQKGNLLRHIKL [46F_47I_49P_50I_52G_53A_54D_55F_67L_, Q9UKT9]",-0.647,0.966,1.15,1.89
"FDCNICGAQFTQKGNLLRHIKL [46F_47D_49N_50I_52G_53A_54Q_55F_67L_, Q9UKT9]",-0.355,-0.127,-0.237,0.552
"FRCEQCGALFTQKGNLLRHIKL [46F_47R_49E_50Q_52G_53A_54L_55F_67L_, Q9UKT9]",-3.49,-2.97,-0.178,-1.64
"FRCPICGHTFTQKGNLLRHIKL [46F_47R_49P_50I_52G_53H_54T_55F_67L_, Q9UKT9]",-2.68,-2.91,-2.15,-2.02
"FSCEICGRYFTQKGNLLRHIKL [46F_47S_49E_50I_52G_53R_54Y_55F_67L_, Q9UKT9]",-0.304,-1.64,-1.28,-1.44
"FDCNICGARFTQKGNLLRHIKL [46F_47D_49N_50I_52G_53A_54R_55F_67L_, Q9UKT9]",1.3,0.634,-0.123,1.24
